Changes are numbered by the printed parent chain. Whole data set: some 24,000 sequences, median “enrichment r” near 0.99, cut for the highest 2% near 3.7. This excerpt belongs to a sample that is enriched for the highest values.
T1: UNK ZnF1-3 (human, UniProt Q9C0B0 31-174)
T1 sequence: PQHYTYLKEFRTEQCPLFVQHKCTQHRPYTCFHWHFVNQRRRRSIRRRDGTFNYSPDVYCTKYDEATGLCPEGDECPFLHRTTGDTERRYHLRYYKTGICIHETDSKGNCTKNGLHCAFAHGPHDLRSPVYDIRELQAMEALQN

B1: 103221519_103221723_537_3pUTR_ENSMUSG00000041781_ENSMUST00000047357|mouse|control|control (ssRNA)
RNA: GGGAGUUCUACAGUCCGACGAUCCAAUCUGAGAGAACUUCAGCUGCUGUAUUUUGUCAAAGGCUGCAUCCACAUCAUCCAAUGUAAAGAGGGUAAAAUCUUCUGUAUUGUGUCGAGACUGAUAGAGGUCGUACAUGAACAUCUCAACAGAGGAUUGAGCAUCA
B2: chr4:25749455:25749456:-_ENSG00000091490_ENST00000264868|hu_hu|hu_hu_hu_mus_False|8_108 (ssRNA)
RNA: GGGAGUUCUACAGUCCGACGAUCGCAAGCACUAGGAUAGAAAAAUCCACAGGGGGAAAAAAUGUAAACCAAUGUACAAUGUUAUCGCCUUCCCUGUGUGUGGAGUGUUUGUCUCAAGGCUCCUUCUUGCCUUAUAAUUUGGGACAACAGAGGAUUGAGCAUCA
B3: chr11:46405157:46405158:+_ENSG00000110492_ENST00000395566|hu_hu|hu_hu_hu_mus_False|78_78 (ssRNA)
RNA: GGGAGUUCUACAGUCCGACGAUCCCCUCCCCACUUUGGGCACUUGGUGUGGGCGUGAAGGCAGGGCCGUGAUUGACAGAGCUGACAGGAAGACAAAAGGCACUGGUGGGUUAUAUCUUGGGCCUGUGGGAGAGGAGGGCUCCGCAACAGAGGAUUGAGCAUCA
B4: 52873384_52873592_4094_CDS_ENSMUSG00000035247_ENSMUST00000042052|mouse|control|control (ssRNA)
RNA: GGGAGUUCUACAGUCCGACGAUCCACCAGGCGCCUCUGCCUUCUAAGAUUAGCUUCUGCUUCUUUAGCUGCUUUCCCUAGUUGGUCUUCGCACACGCCAUUCACAGUGCCAUAGAGUUCAAAGCCGGAGAGCGAGAGGUAGUGCAACAGAGGAUUGAGCAUCA
B5: chr13:112505112:112505113:+_ENSMUSG00000032727_ENSMUST00000109272|mus_mus|FALSE|FALSE (ssRNA)
RNA: GGGAGUUCUACAGUCCGACGAUCCAUAAAGGAUUCGGGGACAGCAAUGCCCAUCUUCAAUCUCUUUGCUGGUCUUUCGGAUUCUUCGCUGCACAUGGGGUUUAACUCUGAGUGAUAAAAUCCAGUCUCAAAUAAAUUAAAACACAACAGAGGAUUGAGCAUCA
B6: 19964410_19964530_1467_3pUTR_ENSMUSG00000020152_ENSMUST00000000137|mouse|control|control (ssRNA)
RNA: GGGAGUUCUACAGUCCGACGAUCUCUAAAUGCCUACAAAGAAAGAAACAGAGCAGCAGCAACCCCUUGCCCUGGUAAUGUCUGCAAAGAUUUGGUAGCCUUAAACAACCAGAUUUACCCAUAUUAACAAGAAUUUAGCAAUGCCAACAGAGGAUUGAGCAUCA
B7: chr7:149838072:149838073:-_ENSMUSG00000048583_ENSMUST00000000033|mus_hu|motif|central (ssRNA)
RNA: GGGAGUUCUACAGUCCGACGAUCUCACUGCCCCCCUGUUACAUGGGGGGGGGGUUUAAUUUGGUUUCUGAGCGCAUAAAGCGGAGGAGGGGUAAAAAAAAAACAAAAAAAAAAAAAAAAGGAAAAAUGCCCCAAGAAACAAAGCAACAGAGGAUUGAGCAUCA
B8: chr7:149838072:149838073:-_ENSMUSG00000048583_ENSMUST00000000033|mus_hu|FALSE|FALSE (ssRNA)
RNA: B7 RNA with G82U, G83A
B9: chr1:183098298:183098299:+_ENSMUSG00000062169_ENSMUST00000134115|mus_hu|FALSE|FALSE (ssRNA)
RNA: GGGAGUUCUACAGUCCGACGAUCUAUAAACAUGGCACCUUUCUGAUUUGCUUAGCCUCAGCAAGCCUGAUGUACUGUAAACUGACAGCCCAAAGGCUCUCUCAACUGCAUGAGUCACUGUUUUGGUUACUAAGAAUAUCUGAACAACAGAGGAUUGAGCAUCA
B10: chr8:4269914:4269915:-_ENSMUSG00000002949_ENSMUST00000149827|mus_mus|motif|central (ssRNA)
RNA: GGGAGUUCUACAGUCCGACGAUCCUUCUUGGCCUCAUCUCGGAACUUUUUUAUACUUUCUUUCAUCUCUUUGUUUUUGGCGGAUUCUUGUUUGAUGUUAUCUAGCAAGCCUGACAAAAACCCUUUUCUGCUCCCAGAAGAAUACAACAGAGGAUUGAGCAUCA
B11: 19721883_19722003_1295_CDS_ENSMUSG00000050428_ENSMUST00000053109|mouse|control|control (ssRNA)
RNA: GGGAGUUCUACAGUCCGACGAUCAGGGCUCACUGUCAGGCACACAGUCUCUUCCUUCACGUUCUUGGUGCCAUCUUUGCCAAAGAAGAUGCACGCAUCCACUACACCUGUUACCACCACAUCUACAUGGAAUCCUGAUGCACCCAACAGAGGAUUGAGCAUCA
B12: chr18:56819859:56819860:+_ENSG00000166562_ENST00000588875|hu_mus|hu_hu_hu_mus_True|18_38 (ssRNA)
RNA: GGGAGUUCUACAGUCCGACGAUCAACCUUGAUUACUCUGUGAACUAUCGGAAUGUCUCUUCCUUCAACCUUAAAAACAACUAUUUCACCAGCUCUGAUUGGGUCUUCCCGGAAAUUUGUGAGGAACAGCAGAUCUCCUCUGUGCAACAGAGGAUUGAGCAUCA
B13: chr6:128323885:128323886:+_ENSMUSG00000001517_ENSMUST00000073316|mus_mus|motif|central (ssRNA)
RNA: GGGAGUUCUACAGUCCGACGAUCAGGGUCCUCCUCCAGGCCAGGGAAACUGAUGUCUAGAAGGAUCUUGCUGAGGCGGUCAUUCAUUGUGUCCAGGACAAGGCCUUCUGUGAGAGAACGGUUGGCUGAAAGGCUGGGAAUCUGCAACAGAGGAUUGAGCAUCA
B14: chr12:48459454:48459455:-_ENSG00000079387_ENST00000551330|hu_mus|motif|central (ssRNA)
RNA: GGGAGUUCUACAGUCCGACGAUCUGCUUUCUGCUCUUCAAUCCGGCGCAAUCUUUCCCGAGCUCGAGAGUCAUAAACGCGGGUUAAUUCUUUGAUCCAUAGCUCUGCCUGGAAGAACGUAGGGCUGGAAGCUGGAGUCUGAGACAACAGAGGAUUGAGCAUCA
B15: 55347689_55347809_2221_3pUTR_ENSMUSG00000021488_ENSMUST00000099490|mouse|control|control (ssRNA)
RNA: GGGAGUUCUACAGUCCGACGAUCACUCAGCAGUUUCAGGCUCCAUUGUCUUGGUAGAACCCAUUAAAUGGUCUGCAUGGGAAUUAGUAAUGAGGGAUUUCUGUUUCUCUUUUAUCCUGUUUGUGACAGGAUAUCUAGAAUACUCAACAGAGGAUUGAGCAUCA
B16: chr3:122152592:122152593:-_ENSG00000114030_ENST00000344337|hu_mus|motif|central (ssRNA)
RNA: GGGAGUUCUACAGUCCGACGAUCAUUUGUGAUGGCCCAAGCAGCUUCCUUCCUUGUCCGGAACUCUGCUGUUUGCAAUAUACGGAUAAGAGCUGGGAACAUGUUAGCAUCUAUCACAGUCUGGAUCUGUGCCCUAUUUCCAGCCAACAGAGGAUUGAGCAUCA
B17: chr17:60770872:60770873:+_ENSG00000011028_ENST00000303375|hu_hu|hu_hu_hu_mus_True|1_68 (ssRNA)
RNA: GGGAGUUCUACAGUCCGACGAUCUCUUUAAAAAAAAAAAAAAAAAGACAAACAAUAAUAGCACAUUAUUUAAAAAAAGAACUACAAUAGAGGGUCCGCUUUGAGUUUUUGUUCACAUCGUCCUGCACUGGGACACGACCAGGACAACAGAGGAUUGAGCAUCA
B18: chr17:60770872:60770873:+_ENSG00000011028_ENST00000303375|hu_hu|hu_hu_hu_mus_True|58_68 (ssRNA)
RNA: B17 RNA with A77U, G78C, A86G, A137G, C138G, C139G, G141C, G142U, A143G
B19: chr17:60770872:60770873:+_ENSG00000011028_ENST00000303375|hu_hu|hu_hu_hu_mus_True|18_68 (ssRNA)
RNA: GGGAGUUCUACAGUCCGACGAUCUCUUUAAAAAAAAAAAAAAAAAGACAAACAAUAAUAGCACAUUAUUUAAAAAAAGAACUACAAUAGAGGGUCCGCUUUGAGUUUUUGUUCACAACAUUGUCCCCUGGGACACGGGGACUGCAACAGAGGAUUGAGCAUCA
B20: chr17:60770872:60770873:+_ENSG00000011028_ENST00000303375|hu_hu|hu_hu_hu_mus_True|1_18 (ssRNA)
RNA: GGGAGUUCUACAGUCCGACGAUCUCUUUAAAAAAAAAAAAAAAAAGACAAACAAUAAUAGCACAUUUCGAGAAUCAAGAACUACAAUAGAGGGUCCGCUUUGAGUUUUUGUUCACAACAUUGUCCCCUGGGACACGACCAGGACAACAGAGGAUUGAGCAUCA
B21: chr17:60770872:60770873:+_ENSG00000011028_ENST00000303375|hu_hu|hu_hu_hu_mus_True|28_68 (ssRNA)
RNA: GGGAGUUCUACAGUCCGACGAUCUCUUUAAAAAAAAAAAAAAAAAGACAAACAAUAAUAGCACAUUAUUUAAAAAAAGAACUACAAUAGAGGGUCCGCUUUGAGUUGUCCAUGUUCUCGUCCUGCACUGGGACACGGGGACUGCAACAGAGGAUUGAGCAUCA
B22: chr17:60770872:60770873:+_ENSG00000011028_ENST00000303375|hu_hu|hu_hu_hu_mus_True|1_38 (ssRNA)
RNA: GGGAGUUCUACAGUCCGACGAUCUCUUUAAAAAAAAAAAAAAAAAGACAAACAAUAAUAGCACAUUUCGAGAAUCAAGAACUACAAUAGAGGGUCCAUGUCUUCGAUUUGUUCACAUCGUCCUGCACUGGGACACGACCAGGACAACAGAGGAUUGAGCAUCA
B23: chr17:60770872:60770873:+_ENSG00000011028_ENST00000303375|hu_hu|hu_hu_hu_mus_True|68_68 (ssRNA)
RNA: B19 RNA with A117U, A119G, U121C, G122C, C124G, C126A

molecular target: T1, UNK ZnF1-3; test: nsRBNS (natural sequence RNA bind-n-seq); RBNS binding buffer (assumed for nsRBNS): 25 mM Tris pH 7.5, 150 mM KCl, 3 mM MgCl2, 0.01% Triton X-100, 500 ug/ml BSA, 20 U/ml SUPERase-In, 4 C; UNK is unkempt and MSI1 is Musashi-1; names of the RNAs are library labels; protein concentration not given here; high values mean tight binding

Binder	binding signal [enrichment R]
B1	1.57
B2	0.93
B3	2.23
B4	1.03
B5	1.01
B6	1.74
B7	22.9
B8	12.2
B9	0.858
B10	0.472
B11	1.01
B12	0.803
B13	1.01
B14	1.03
B15	0.567
B16	0.808
B17	3.57
B18	4.95
B19	4.47
B20	3.43
B21	4.92
B22	2.39
B23	4.87

From article PMC12136788
